Experiment [1] in a line: qHTS assay to identify aromatase inhibitors - cell viability counter screen (AID 743084).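 Note: cells stimulated with testosterone during compound exposure; nearly all actives have a fitted effect of over 55% in size.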 For orientation: In qHTS, concentration-response curves come from the screen itself.
Experiment [2] addresses Aryl hydrocarbon receptor (Homo sapiens) (UniProt P35869). Briefly: qHTS assay to identify small molecule that activate the aryl hydrocarbon receptor (AhR) signaling pathway (AID 743085).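 For activation: HG2L7.5c1 human HepG2 liver cells with stably integrated DRE-driven firefly reporter; series mostly up to about 70 µM.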 Note: nearly all actives have a fitted effect of over 15% in size. Note: potency is the fitted concentration of half-maximal effect. A digest of the protocol:
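24 h compound exposure, 37C, HepG2-derived HG2L7.5c1 cells with DRE-responsive luciferase. Readouts: fluorescence viability, then luminescence at room temperature after 30 min.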

Experiment [3] in a line: qHTS assay to identify small molecule that activate the aryl hydrocarbon receptor (AhR) signaling pathway - cell viability counter screen (AID 743086).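 Note: HepG2 liver cells carrying the AhR DRE luciferase reporter; series mostly up to about 70 µM; nearly all actives have a fitted effect of over 45% in size.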 A digest of the protocol:
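HepG2-AhR-luc (HG2L7.5c1) cells, 4000/well, treated 24 h at 37 C with compound; viability measured as CellTiter-Fluor fluorescence after 30 min in the same wells as the luciferase read.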

In experiment [4] the target is Peroxisome proliferator-activated receptor gamma (Homo sapiens) (UniProt P37231). Briefly: qHTS assay to identify small molecule agonists of the peroxisome proliferator-activated receptor gamma (PPARg) signaling pathway (AID 743094; active = well fitted activation curve with a large enough effect in the signal ratio in the repeat runs, not every such curve was filed as active; the % refers to the signal ratio). In outline: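 Cell-based bla reporter, HEK293H background, PPARg-driven UAS. Pre-incubation 5 h, 37C, 5% CO2. Compound 17 h, 37C. Substrate 1 h RT; fluorescence.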
Chain of Peroxisome proliferator-activated receptor gamma (Homo sapiens) (P37231 whole entry, looked up): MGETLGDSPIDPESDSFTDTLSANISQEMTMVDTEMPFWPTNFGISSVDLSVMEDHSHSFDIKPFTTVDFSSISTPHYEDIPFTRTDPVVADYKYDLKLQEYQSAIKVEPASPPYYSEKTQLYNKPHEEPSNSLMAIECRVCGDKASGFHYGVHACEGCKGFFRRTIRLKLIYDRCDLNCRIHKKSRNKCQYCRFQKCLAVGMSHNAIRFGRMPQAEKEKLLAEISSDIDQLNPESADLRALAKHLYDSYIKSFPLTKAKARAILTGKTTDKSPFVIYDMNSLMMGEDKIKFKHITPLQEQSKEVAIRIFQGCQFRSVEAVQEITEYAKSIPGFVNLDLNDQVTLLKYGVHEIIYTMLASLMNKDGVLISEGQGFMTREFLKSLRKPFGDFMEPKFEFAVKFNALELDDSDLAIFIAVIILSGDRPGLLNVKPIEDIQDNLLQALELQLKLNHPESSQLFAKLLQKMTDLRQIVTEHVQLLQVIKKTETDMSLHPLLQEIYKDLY

Our source for the Potency values is PubChem BioAssay (Tox21).

Inconclusive results are not listed. The source made the active and inactive calls. Unless noted, calls come from the whole dose curve; as a rule, active = well fitted curve in the direction sought with a large enough effect in the repeat runs; inconclusive = weak or mixed curves; inactive = no such curve, though single readings can be large; an effect the other way counts as inactive or inconclusive.

Chain of Aryl hydrocarbon receptor (Homo sapiens) (P35869 whole entry, looked up): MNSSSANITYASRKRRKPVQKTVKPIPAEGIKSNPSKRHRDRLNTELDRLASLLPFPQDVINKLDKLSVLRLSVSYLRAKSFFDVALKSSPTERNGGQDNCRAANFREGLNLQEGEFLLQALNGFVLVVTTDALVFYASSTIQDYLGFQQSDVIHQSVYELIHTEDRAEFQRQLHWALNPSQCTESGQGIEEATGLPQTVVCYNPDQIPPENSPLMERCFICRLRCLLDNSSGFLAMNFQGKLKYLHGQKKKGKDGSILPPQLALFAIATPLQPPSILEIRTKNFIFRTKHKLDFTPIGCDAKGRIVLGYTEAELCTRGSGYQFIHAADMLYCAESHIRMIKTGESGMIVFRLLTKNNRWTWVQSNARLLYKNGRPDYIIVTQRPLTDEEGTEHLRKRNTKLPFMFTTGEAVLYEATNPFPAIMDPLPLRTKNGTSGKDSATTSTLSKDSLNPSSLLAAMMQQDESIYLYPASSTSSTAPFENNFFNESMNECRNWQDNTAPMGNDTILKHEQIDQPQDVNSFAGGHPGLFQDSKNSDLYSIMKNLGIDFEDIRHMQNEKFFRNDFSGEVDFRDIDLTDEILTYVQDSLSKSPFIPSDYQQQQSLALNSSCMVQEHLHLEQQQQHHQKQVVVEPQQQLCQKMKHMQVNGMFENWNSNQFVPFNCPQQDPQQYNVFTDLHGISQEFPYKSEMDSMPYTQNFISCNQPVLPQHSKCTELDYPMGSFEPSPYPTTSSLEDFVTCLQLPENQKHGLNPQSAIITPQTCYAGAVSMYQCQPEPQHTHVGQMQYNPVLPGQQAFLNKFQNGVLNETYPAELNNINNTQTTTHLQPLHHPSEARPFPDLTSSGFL

Regarding `CCN(CC)CCNC(=O)c1ccc(NS(C)(=O)=O)cc1`, the Potency entry in experiment [1], in experiment [2], in experiment [3] and in experiment [4] was “inactive” in each case.

With `C=CC[N+]1([C@H]2C[C@H]3[C@@H]4CC[C@H]5C[C@H](O)[C@@H](N6CCOCC6)C[C@]5(C)[C@H]4CC[C@]3(C)[C@H]2OC(C)=O)CCCC1`, the Potency result in experiment [1], in experiment [2], in experiment [3] and in experiment [4] was “inactive” each time.

With `O=C(O)c1cc2cc(Cc3cccnc3)ccc2o1`, the Potency result in experiment [1], in experiment [2], in experiment [3] and in experiment [4] was “inactive” throughout.

For `FC(F)(F)COCC(F)(F)F`, the Potency result in experiment [1], in experiment [2], in experiment [3] and in experiment [4] was “inactive” each time.

For `CC[N+](CC)(CC)CCC(O)(c1ccccc1)C1CCCCC1` (stereo not drawn), the Potency entry in experiment [1], in experiment [2], in experiment [3] and in experiment [4] was “inactive” in each case.

For the compound `O=C(O)COc1ccc(C(=O)c2cccs2)c(Cl)c1Cl`, the Potency entry in experiment [1], in experiment [2], in experiment [3] and in experiment [4] was “inactive” throughout.

With `NCC1CCC(C(=O)O)CC1` (stereo not drawn), the Potency result in experiment [1], in experiment [2], in experiment [3] and in experiment [4] was “inactive” throughout.

Take `C[S+](CC[C@H](N)C(=O)O)C[C@H]1O[C@@H](n2cnc3c(N)ncnc32)[C@H](O)[C@@H]1O` (stereo partly drawn): the Potency result in experiment [1], in experiment [2], in experiment [3] and in experiment [4] was “inactive” throughout.

As for `CC(C)NCC1CCc2cc(CO)c([N+](=O)[O-])cc2N1` (stereo not drawn), the Potency entry in experiment [1], in experiment [2], in experiment [3] and in experiment [4] was “inactive” in each case.

As for `O=C(O)CCCC/C=C(\c1ccccc1)c1cccnc1`, the Potency entry in experiment [1], in experiment [2], in experiment [3] and in experiment [4] was “inactive” in each case.

As to `CCC[C@@H]1C[C@@H](C(=O)N[C@@H]([C@H]2O[C@H](SC)[C@H](OP(=O)(O)O)[C@@H](O)[C@H]2O)[C@H](C)Cl)N(C)C1`, the Potency result in experiment [1], in experiment [2], in experiment [3] and in experiment [4] was “inactive” in each case.

As to `CC(C)OC(=O)Nc1ccc2nc(-c3cscn3)[nH]c2c1`, the Potency entry in experiment [1], in experiment [3] and in experiment [4] was “inactive” throughout. Besides, the Potency in experiment [2] is 6.68 µM (active).

In the case of `CCCCCCCCCCCCCCCCCCOCC(COP(=O)([O-])OCC[N+](C)(C)C)OC` (stereo not drawn), the Potency result in experiment [1], in experiment [2], in experiment [3] and in experiment [4] was “inactive” in each case.

In the case of `CN[C@@H]1[C@@H](O[C@H]2O[C@H](CO)[C@@H](N)[C@H](O)[C@H]2O)O[C@H]2C[C@@H](N)[C@@H](O[C@H]3[C@H](O)[C@@H](O)[C@H](N)C[C@@H]3N)O[C@@H]2[C@@H]1O`, the Potency entry in experiment [1], in experiment [2], in experiment [3] and in experiment [4] was “inactive” each time.

As for `CCN(CC)CCOC[C@H]1O[C@@H](O)[C@H](OCCN(CC)CC)[C@@H](O)[C@@H]1O`, the Potency entry in experiment [1], in experiment [2], in experiment [3] and in experiment [4] was “inactive” in each case.

Turning to `O=C(O)c1cc(=O)c2c3nc4ccccc4oc-3cc(=O)c2[nH]1`, the Potency result in experiment [1], in experiment [3] and in experiment [4] was “inactive” in each case. Further, in experiment [2], the Potency is 4.22 µM (active).

Regarding `O=C(O)/C=C/C(O)c1ccc(Cl)cc1` (stereo not drawn), the Potency result in experiment [1], in experiment [2], in experiment [3] and in experiment [4] was “inactive” each time.

As to `CCCCCCCCCCCCCCCC(=O)OC[C@H](COP(=O)([O-])OCC[N+](C)(C)C)OC(=O)CCCCCCCCCCCCCCC`, the Potency result in experiment [1], in experiment [2], in experiment [3] and in experiment [4] was “inactive” each time.

Regarding `CO/N=C(\C(=O)N[C@@H]1C(=O)N2C(C(=O)O)=C(CSc3nc(C)c(CC(=O)O)s3)CS[C@H]12)c1csc(N)n1`, the Potency result in experiment [1], in experiment [2], in experiment [3] and in experiment [4] was “inactive” in each case.

Take `CN1C(C(=O)Nc2ccccn2)C(=O)c2sc(Cl)cc2S1(=O)=O` (stereo not drawn): the Potency entry in experiment [1], in experiment [2], in experiment [3] and in experiment [4] was “inactive” throughout.

For `N=C(N)n1cccn1`, the Potency entry in experiment [1], in experiment [2], in experiment [3] and in experiment [4] was “inactive” throughout.

Take `CC(C)CCC[C@@H](C)[C@H]1CC[C@H]2[C@@H]3CC=C4C[C@@H](O)CC[C@]4(C)[C@H]3CC[C@]12C`: the Potency entry in experiment [1], in experiment [2], in experiment [3] and in experiment [4] was “inactive” throughout.

For `Cc1ncc(C[n+]2csc(CCOP(=O)(O)O)c2C)c(N)n1`, the Potency result in experiment [1], in experiment [2], in experiment [3] and in experiment [4] was “inactive” throughout.

Turning to `NC(=S)NS(=O)(=O)c1ccc(N)cc1`, the Potency entry in experiment [1], in experiment [2], in experiment [3] and in experiment [4] was “inactive” each time.

`CC(=O)OCC(=O)[C@@]1(O)CC[C@H]2[C@@H]3C[C@H](C)C4=CC(=O)C=C[C@]4(C)[C@H]3[C@@H](O)C[C@@]21C`: the Potency result in experiment [1], in experiment [2], in experiment [3] and in experiment [4] was “inactive” in each case.

On to `C[N+](C)(C)CCOP(=O)(O)OP(=O)([O-])OC[C@H]1O[C@@H](n2ccc(N)nc2=O)[C@H](O)[C@@H]1O`, for which the Potency entry in experiment [1], in experiment [2], in experiment [3] and in experiment [4] was “inactive” throughout.

With `NC(=O)CC[C@@H]1NC(=O)[C@H](Cc2ccccc2)NC(=O)[C@H](Cc2ccc(O)cc2)NC(=O)[C@@H](N)CSSC[C@@H](C(=O)N2CCC[C@H]2C(=O)N[C@@H](CCCN=C(N)N)C(=O)NCC(N)=O)NC(=O)[C@H](CC(N)=O)NC1=O`, the Potency entry in experiment [1], in experiment [2], in experiment [3] and in experiment [4] was “inactive” throughout.
